Results on 96 compounds are retold here after PubChem BioAssay AID1445 (SRMLSC, 2008).

In all, about 220,000 compounds went through this assay and about 910 (0.41%) were called active. The entries come from a sample that favours actives as a whole. Results with a measured potency or affinity are listed apart. Values without a mark were called inactive.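 Rule for the calls: active = primary inhibition above the hit cutoff, then over 50% inhibition at one or more dose response concentrations (cut at about 23% in these data, passing the limit was not always enough); inconclusive = conflicting primary data, or primary hits not chosen for dose response; inactive = low primary inhibition, or under 50% at every dose.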

In this assay the target is Aminopeptidase N (Plasmodium falciparum (isolate 3D7)) (UniProt O96935). Put plainly: P. falciparum M1AAP inhibitors, biochemical, fluorogenic H-Leu-NHMec substrate, 1536-well (AID 1445).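 Note: plate controls were DMSO full reaction for no effect and no enzyme background for full effect.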 Conditions: recombinant M1AAP, H-Leu-NHMec fluorogenic kinetic assay; at 30 µM, stronger effect = higher value unless noted.
Chain of Aminopeptidase N (Plasmodium falciparum (isolate 3D7)) (O96935 whole entry, looked up): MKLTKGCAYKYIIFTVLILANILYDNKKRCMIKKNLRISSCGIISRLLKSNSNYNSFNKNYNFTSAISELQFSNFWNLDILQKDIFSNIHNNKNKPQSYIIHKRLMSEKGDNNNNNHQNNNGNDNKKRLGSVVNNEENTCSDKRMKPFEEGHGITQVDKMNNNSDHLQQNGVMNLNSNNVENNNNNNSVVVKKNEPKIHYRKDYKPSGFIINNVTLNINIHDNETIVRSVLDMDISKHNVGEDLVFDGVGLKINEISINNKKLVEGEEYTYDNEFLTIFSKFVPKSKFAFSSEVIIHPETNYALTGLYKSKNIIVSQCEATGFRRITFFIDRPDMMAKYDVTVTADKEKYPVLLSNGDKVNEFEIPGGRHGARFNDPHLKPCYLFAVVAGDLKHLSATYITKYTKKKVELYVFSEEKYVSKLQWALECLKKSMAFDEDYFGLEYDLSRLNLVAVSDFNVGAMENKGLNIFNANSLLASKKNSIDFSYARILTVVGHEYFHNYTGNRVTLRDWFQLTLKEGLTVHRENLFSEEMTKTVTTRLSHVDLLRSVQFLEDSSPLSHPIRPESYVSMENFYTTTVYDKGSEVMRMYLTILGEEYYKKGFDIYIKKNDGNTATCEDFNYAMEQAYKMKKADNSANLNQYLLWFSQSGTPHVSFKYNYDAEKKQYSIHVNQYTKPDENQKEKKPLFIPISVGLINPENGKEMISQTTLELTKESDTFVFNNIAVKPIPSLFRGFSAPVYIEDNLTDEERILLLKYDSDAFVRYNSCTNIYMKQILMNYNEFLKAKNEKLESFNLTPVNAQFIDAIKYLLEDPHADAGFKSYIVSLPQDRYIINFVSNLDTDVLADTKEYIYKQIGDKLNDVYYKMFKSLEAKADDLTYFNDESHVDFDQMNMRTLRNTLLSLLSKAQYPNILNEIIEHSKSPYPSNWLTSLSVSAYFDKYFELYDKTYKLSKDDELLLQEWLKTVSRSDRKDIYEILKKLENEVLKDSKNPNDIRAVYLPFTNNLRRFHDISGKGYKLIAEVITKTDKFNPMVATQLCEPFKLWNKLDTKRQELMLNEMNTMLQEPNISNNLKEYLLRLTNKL
Take `CN(C)CCCNS(=O)(=O)c1cc(Cl)c(Cl)cc1Cl`: the inhibition (as a rule, the drop in the measured response relative to a control, in per cent) was 0.71%.

For `C#CCOC(=O)Nc1ccc(OCC(F)(F)F)nc1`, the inhibition is -3.37%. Turning to `O=C(O)Cc1cc(C(=O)Nc2ccc(Br)cc2)sc1-c1ccccc1`, the inhibition is 8.41%.

Regarding `COc1ccc([N+](=O)[O-])cc1NC(=O)C(C)OC(=O)c1cccnc1` (stereo unspecified), the inhibition was -3.23%. The value for `CC(C)[C@H](NC(=O)c1ccc(Cl)c([N+](=O)[O-])c1)C(=O)NCc1ccc(F)cc1` was 3.78%. The value for `Cc1cc(NC(=O)c2ccccc2)ncc1NC(=O)c1ccco1` was 5.34%; that for `Cc1cc(NC(=O)c2ccco2)ncc1NC(=O)CCc1ccccc1` was 29.7% (active); that for `Cc1cc(NC(=O)c2ccco2)ncc1NC(=O)Cc1ccccc1` was 0.67%. Consider `CC1CCCC(NC(=O)CCn2c(=S)oc3ccccc32)C1C` (stereo unspecified), for which the inhibition is 3.48%.

Take `Cc1ccc(-n2c(-c3nn(C)c(C)c3Cl)n[nH]c2=S)cc1`: the inhibition was 1.9%.

With `CCNC(=O)C1CC(=O)N(Cc2ccc3c(c2)OCO3)C(=Nc2ccc(F)cc2)S1` (stereo unspecified), the inhibition is 27% (active). For `CNC(=O)C1CC(=O)N(Cc2ccc3c(c2)OCO3)C(=Nc2ccc(F)cc2)S1` (stereo unspecified), the inhibition is -5.29%. Regarding `CCNC(=O)C1CC(=O)N(Cc2ccc3c(c2)OCO3)C(=Nc2ccc(OCC)cc2)S1` (stereo unspecified), the inhibition is -1.35%. Regarding `COc1ccc(NC(=S)N2CCN(c3ncccn3)CC2)cc1`, the inhibition is 4.34%.

As to `CC1=CC(c2ccccc2)n2nnnc2N1` (stereo unspecified), the inhibition is -5.78%. The value for `c1ccc2c(c1)nc(N1CCOCC1)c1nncn12` was 4.1%; that for `c1ccc(N2CCN(c3nc4ccccc4n4cnnc34)CC2)cc1` was 14.5%; that for `c1cnc(N2CCN(c3nc4ccccc4n4cnnc34)CC2)nc1` was 24.4% (active).

For `Cc1cc(C)n(Cc2nc3ccccc3n2C)n1`, the inhibition is -3.79%.

Regarding `CC(C)(C)[C@H]1C=C(C(=O)NC2CC2)O[C@@H](OCc2ccc(CO)cc2)C1`, the inhibition was 1.09%. The result for `CC(=O)NNC(=O)c1sc(=S)n(C)c1C` reads 0.62%; that for `CCCCCNC(=O)c1ccc2c(=O)n(CC3CCCO3)c(=O)[nH]c2c1` (stereo unspecified), 4.6%. The value for `NC(=O)c1sc(=S)n2c1[nH]c(=O)c1sccc12` was 17.2%.

Regarding `CCCCCNC(=O)c1ccc2c(=O)n(CC3CCCO3)c(=S)[nH]c2c1` (stereo unspecified), the inhibition was 5.58%.

Take `O=C(NC1CCCCC1)c1sc(=S)n2c1[nH]c(=O)c1ccccc12`: the inhibition was 0.76%. The result for `O=C(NCc1ccccc1)c1sc(=S)n2c1[nH]c(=O)c1ccccc12` reads 18.5%; that for `O=C(NCC1CCCO1)c1sc(=S)n2c1[nH]c(=O)c1ccc(C(=O)N3CCCCC3)cc12` (stereo unspecified), 20.2%; that for `Cc1ccc(CNC(=O)c2ccc3c(=O)[nH]c4c(C(=O)NCC5CCCO5)sc(=S)n4c3c2)cc1` (stereo unspecified), 23%. Take `COc1ccc(C2CC(c3ccccc3)=NN2c2ccc(S(N)(=O)=O)cc2)cc1OC` (stereo unspecified): the inhibition is 19.9%. As for `Cc1ccc(C2=NNC(=O)C(c3c[nH]c4ccccc34)C2)cc1` (stereo unspecified), the inhibition is 1.55%. For `Cc1ccc2cc(CN(Cc3ccco3)S(=O)(=O)c3c(C)ccc4nsnc34)c(=O)[nH]c2c1`, the inhibition was 8.06%. For `CCOc1cc(NS(=O)(=O)c2ccc(OC)cc2)c(OCC)cc1NC(=O)c1ccco1`, the inhibition is 1.99%. Take `Cc1cc(=O)[nH]c(-c2ccccc2O)n1`: the inhibition is 10.9%. The result for `O=C(CSc1nnc(-c2cccs2)o1)OCc1ccccc1` reads 5.09%; that for `COc1ccc(CC(=O)n2[nH]c(=O)cc(C)c2=O)cc1OC`, 8.27%. The result for `CC(=O)Cc1nsc(NC(=O)c2ccc(COc3ccc(C)cc3)o2)n1` reads 8.72%; that for `Cc1nn(-c2cc(N3CCCC3)ccc2[N+](=O)[O-])c(=O)c2ccccc12`, 8.6%; that for `C=CCn1c(=N)c(C(=O)NCCCOC)cc2c(=O)n3ccccc3nc21`, 13.6%. On to `CCOC(=O)c1ccc(NC(=O)COc2ccc(S(=O)(=O)N3CCCC3)cc2)cc1`, for which the inhibition is 10.4%. Consider `O=C(NN1C(=O)/C(=C/C=C/c2ccco2)SC1=S)c1ccncc1`, for which the inhibition is 17.5%. The value for `Cc1[nH]n(-c2ccccc2)c(=O)c1-c1ccc(Cl)cc1` was 17.9%; that for `CCOC(=O)CC1C(=O)NCCN1S(=O)(=O)c1ccc(OC)cc1` (stereo unspecified) was -8.28%. As to `CC1CCC(NC(=O)C2CCN(S(=O)(=O)c3ccc4nc5c(c(C(=O)O)c4c3)CC(C)CC5)CC2)CC1` (stereo unspecified), the inhibition was 7.59%. Regarding `NC(=O)N/N=C/c1ccccc1OC(=O)c1ccccc1Br`, the inhibition is 0.59%. Take `CC12CCC(C/C1=N\N=C1\NC(=O)/C(=C\c3cccc(Br)c3)S1)C2(C)C` (stereo unspecified): the inhibition is 6.04%.

Consider `CCOc1ccc(Br)cc1S(=O)(=O)Nc1ccc(NC(=O)c2ccccc2C)cc1`, for which the inhibition is 7.33%. As to `COc1ccc(NC(=O)CSc2ccc(-c3cccs3)nn2)c(OC)c1`, the inhibition was 4.92%. The value for `O=C(Nc1ccc(-n2nncc2-c2ccco2)cc1)c1cccc(F)c1` was 1.93%. The value for `CC(O)CNCCCOc1ccc(Cl)cc1C(C)(C)C` (stereo unspecified) was 2.63%; that for `Cc1cc(-c2nnc(SCC(=O)Nc3nc(-c4ccccc4)cs3)o2)no1` was 17.1%; that for `O=C(O)CCCC(=O)NNc1ncnc2ccccc12` was 13.7%.

In the case of `COc1ccc(Cc2nnc(SCC(=O)NC3CCCCC3)n2C)cc1`, the inhibition was 24.3% (active).

On to `CCCn1c(-c2ccc[nH]c2=O)nc2ccccc21`, for which the inhibition is 4.86%. Consider `CC(=O)Nc1ccc(NC(=O)c2ccccc2S(=O)(=O)c2ccccc2[N+](=O)[O-])cc1`, for which the inhibition is 6.51%.

Consider `NC(=O)CSc1nnc(Cc2cccs2)n1C1CCCCC1`, for which the inhibition was 0.23%. Turning to `CC1CCN(S(=O)(=O)c2ccc(NC(=O)CCN3C(=O)c4ccccc4C3=O)cc2)CC1`, the inhibition is 4.02%.

Turning to `COc1ccccc1NS(=O)(=O)c1ccc(Cl)c(NC(=O)CN2C(=O)c3ccccc3C2=O)c1`, the inhibition is 11.8%. The value for `Cc1cc(C)nc(NC(=O)/C=C/c2ccc3c(c2)OCO3)c1` was 4.5%.

On to `Cc1nn(C(=O)N2CCCCC2)c(C)c1CN1C(=O)c2ccccc2C1=O`, for which the inhibition is -0.2%.

Regarding `Cc1cc(SCC(=O)N2CCC(c3noc4ccc(F)cc34)CC2)nc2ccccc12`, the inhibition was 7.53%. As to `O=c1c(Cc2ccc(Cl)cc2)c(O)ccn1Cc1ccccc1`, the inhibition was 1.46%.

Turning to `CC1CC(NC(=O)C2(C)CC2(Cl)Cl)CC(C)(C)C1` (stereo unspecified), the inhibition was 1.77%. Regarding `CN1CCN(Cc2nc3ccccc3c(=O)n2Cc2nc(-c3ccc([N+](=O)[O-])cc3)cs2)CC1`, the inhibition is 11.9%. The result for `O=C(O)C1CCN(C(=O)CSc2nc3ccccc3s2)CC1` reads -1.91%.

As to `Cc1ccc(S(=O)(=O)Nc2nc3ccccc3nc2NCc2ccco2)cc1`, the inhibition is 10.1%. The result for `COC(=O)N1CCCc2cc(C)ccc21` reads -4.46%.

On to `CC(=O)COC(=O)C1CC(=O)N(c2ccc(C)c(C)c2)C1` (stereo unspecified), for which the inhibition is 3.99%.

Consider `COc1ccc(-c2nc3n(n2)C(c2ccccc2Cl)C(C(N)=O)=C(C)N3)cc1` (stereo unspecified), for which the inhibition is 9.41%. The result for `COCCNC(=O)c1cc2oc3ccccc3c2n1C` reads 15%; that for `COc1ccc(OC)c(CC(NC(C)=O)C(=O)NC2CCN(c3nc(OC)nc(OC)n3)CC2)c1` (stereo unspecified), 4.38%; that for `Cc1cccc2cc(C(c3nnnn3CC3CCCO3)N3CCc4ccccc4C3)c(=O)[nH]c12` (stereo unspecified), 12.2%.

Consider `O=C(Nc1ccc(N2CCCCCC2)cc1)c1ccccc1Cl`, for which the inhibition was -5.82%.

With `CCOC(=O)C1=C(C)N=c2s/c(=C3\C(=O)Nc4ccccc43)c(=O)n2C1c1ccc2c(c1)OCO2` (stereo unspecified), the inhibition was 8.57%. With `CSc1nc(N(C)CCO)c2sc3nc(-c4ccco4)c4c(c3c2n1)CCC4`, the inhibition is 11.4%.

As for `COc1ccc(NC(=O)c2ccc(S(=O)(=O)N(C)C)cc2)cc1OC`, the inhibition was -1.14%. The result for `Nc1cc(-c2ccccc2)nn1Cc1ccccc1` reads 34.3%; that for `Oc1c(Cl)cc(Cl)cc1C=Nc1ccc(Br)cc1`, 12.1%. The result for `Cc1ccc2c(c1)-c1c(cnn1CC(=O)N(Cc1ccco1)C1CCCCC1)CO2` reads 4.81%. The value for `O=C(CCCN1C(=O)S/C(=C\c2ccccc2)C1=O)NNC(=O)c1ccccc1O` was -1.57%; that for `O=C(O)CCC(=O)NNC(=O)c1cccc(Cl)c1` was 8.54%; that for `COC(=O)C1=NN(C(=O)c2ccc(Br)cc2)C(O)(C(C)(C)C)C1` (stereo unspecified) was 53.2%. `CC(C)C(=O)NC(=S)Nc1ccc(S(=O)(=O)Nc2nccs2)cc1`: the inhibition is 2.01%.

For the compound `Cc1ccc(C)c(NC2=NS(=O)(=O)c3ccccc32)c1`, the inhibition was 3.34%. In the case of `COc1ccc(OC)c(C2CC(c3c(-c4ccccc4)c4cc(Cl)ccc4[nH]c3=O)=NN2S(C)(=O)=O)c1` (stereo unspecified), the inhibition was 6.89%.

On to `COc1ccc2c(CC(=O)NCC3CCC(C(=O)O)CC3)cc(=O)oc2c1` (stereo unspecified), for which the inhibition was 3.73%.

`O=C(CNC(=O)c1ccncc1)N/N=C/c1cc(Br)ccc1OCc1ccccc1`: the inhibition was 5.07%. As for `CNNC(=O)C(=O)NNS(=O)(=O)c1ccccc1`, the inhibition was 4.63%. On to `CC(C)(C)NC(=O)COC(=O)c1nsc(Cl)c1Cl`, for which the inhibition was 0.52%. The result for `Cc1ccc(Cc2cc(C)n[nH]c2=O)cc1` reads 9.53%; that for `Cc1cc(C)n(-c2nc3ccccc3nc2N2CCCC2)n1`, 7.98%.

`COc1ccccc1CNC(=O)CN1CCC(NC(=O)c2ccccc2F)CC1`: the inhibition was 8.21%. Regarding `CC1C(=O)CC(c2ccccc2)N(C)C1c1ccccc1` (stereo unspecified), the inhibition was -1.3%. The value for `CC1(C)CC(=O)c2sc(NS(=O)(=O)c3ccc(F)cc3)nc2C1` was 5.81%; that for `Cc1ccc(C(=O)N2CCN(c3ccc(NC(=O)c4cccnc4)cc3)CC2)cc1` was 25.7% (active); that for `Cc1ccsc1C1NC(=O)c2c(sc3c2CCCC3)N1` (stereo unspecified) was -10.2%.

Consider `CC(C)CSC1=NSC2=NC(=O)/C(=C\c3ccccc3)C(=N)N12`, for which the inhibition was -10%.
